Hits are enriched below; roughly 2.4% of the tested compounds scored in any of these assays.
LEDGF integ inh = blockers of LEDGF/p75-dependent integrase strand transfer – biochemical, TR-FRET, high throughput, primary screen; HIV-1 integrase (with human LEDGF/p75); TR-FRET IN-LEDGF/p75 DNA integration, Eu/Cy5; inhibition, % at 3.7 µM; actives 0.64% (n = 370,000);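 active = inhibition above the screen-wide mean plus 3 SD, cut at about 13% in these data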;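 also: signal is the Cy5 over europium emission ratio at 671 and 618 nm; 0% = plate median of compound wells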
PLC-gamma1 inh = PLC-gamma1 enzyme inhibitors, primary screen, biochemical, fluorescence, purified enzyme; fluorogenic substrate; AID 720700, 2013; 1-phosphatidylinositol 4,5-bisphosphate phosphodiesterase gamma-1 (Homo sapiens), P19174; inhibition, % at 12.2 µM; actives 0.84% (n = 370,000); in the data active = inhibition above about 9.5%
MBD2 DNA inh = inhibitors of MBD2 binding to methylated DNA, primary screen, biochemical, TR-FRET, DNA-binding domain, human; MBD2 binding to methylated oligonucleotide; inhibition, % at 4.4 µM; actives 0.31% (n = 370,000); in the data active = inhibition above about 13%
PLCb3 inh = human PLC-beta3 inhibitors, primary screen, biochemical, fluorescence; Purified PLC-beta3, fluorogenic substrate; inhibition, % at 12.2 µM; actives 0.18% (n = 370,000); in the data active = inhibition above about 11%;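 also: 0% = median of compound wells on plate and 100% = full blocker control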
UHRF1 MBD2 ctr = UHRF1 methylated DNA binding inhibitors, primary screen, counter-screen for MBD2 inhibitor project, biochemical, TR-FRET, human UHRF1, single concentration; E3 ubiquitin-protein ligase UHRF1 (Homo sapiens), Q96T88; UHRF1 binding to methylated oligo; inhibition, % at 4.4 µM; actives 0.75% (n = 370,000); AID 687016, 2013; in the data active = inhibition above about 21%;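 also: UHRF1 SRA domain binding a hemimethylated CpG hairpin DNA probe; 0% = median of test compound wells and 100% = reference inhibitor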
IN multimer up = HIV-1 IN multimer formation enhancers, counter-screen for LEDGF/p75 integration inhibitor project, biochemical, TR-FRET | shares compounds with LEDGF integ inh | TR-FRET HIV-1 integrase multimerization | activation, % at 7.7 µM | actives 17% (n = 2,000); in the data active = activation above about 8.9%
TRFRET interf = TR-FRET optical interference artefacts, confirmation, artefact control for LEDGF/p75-dependent integration inhibitor project, biochemical, HIV-1 IN multimerization; shares compounds with LEDGF integ inh; TR-FRET optical interference counterscreen; inhibition, % at 7.7 µM; 2,000 tested, under 10 active; AID 1053135, 2014;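 active = inhibition above the mean over all tested compounds plus 3 SD, which no compound reached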;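 also: 0% = integrase with antibodies and DMSO and 100% = antibodies without integrase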
IN-LEDGF confirm = inhibitors of HIV-1 IN-LEDGF/p75 DNA integration, confirmation, biochemical, TR-FRET. shares compounds with LEDGF integ inh. TR-FRET LEDGF/p75-dependent HIV-1 integration. inhibition, % at 3.7 µM. actives 36% (n = 2,000). AID 1053136, 2014; in the data active = inhibition above about 14%
* marks the source's active call; other numbers are inactive results.

For CC(C)N1Cc2nnn(Cc3ccccc3)c2-c2cc(N3CCCC3)ccc2S1(=O)=O the results were LEDGF integ inh 0, PLC-gamma1 inh -40, MBD2 DNA inh 0, PLCb3 inh -56 and UHRF1 MBD2 ctr -1.
For COc1ccc2c3c([nH]c2c1)[C@]1(CCNC=O)Nc2ccccc2C1=NCC3 the results were LEDGF integ inh -2, PLC-gamma1 inh -9, MBD2 DNA inh -6, PLCb3 inh -12 and UHRF1 MBD2 ctr 0.
For S=C(Nc1ccc(N2CCOCC2)cc1)Nc1ccc2nc(-c3ccco3)c(-c3ccco3)nc2c1 the results were LEDGF integ inh 27*, PLC-gamma1 inh -98, MBD2 DNA inh -3, PLCb3 inh -135, UHRF1 MBD2 ctr -5, IN multimer up 18*, TRFRET interf -65 and IN-LEDGF confirm 51*.
O=C(CN1CCCCC1)NNc1nc(-c2ccccc2)c2cc(Br)ccc2n1 was read as LEDGF integ inh 19*, PLC-gamma1 inh 0, MBD2 DNA inh -4, PLCb3 inh -3, UHRF1 MBD2 ctr -3, IN multimer up 1, TRFRET interf -5 and IN-LEDGF confirm -8.
Screening CC(C)CCOP(=O)(c1ccc(N(C)C)cc1)C(O)c1ccccc1F (stereo not drawn) returned LEDGF integ inh 21*, PLC-gamma1 inh 2, MBD2 DNA inh 4, PLCb3 inh 2, UHRF1 MBD2 ctr -1, IN multimer up -2, TRFRET interf 8 and IN-LEDGF confirm -3.
For Cc1nc(Oc2ccccc2)c2ccccc2n1 the results were LEDGF integ inh -5, PLC-gamma1 inh 5, MBD2 DNA inh 5, PLCb3 inh 1 and UHRF1 MBD2 ctr 5.
`C=CCN1C(=O)[C@@H](CC(=O)NCc2ccc(C)o2)[C@]2(C(=O)OCC)CCCCC/C=C/12` gave LEDGF integ inh -4, PLC-gamma1 inh 0, MBD2 DNA inh -5, PLCb3 inh 0 and UHRF1 MBD2 ctr 14.
NC(=O)CSc1nc2scc(-c3ccco3)c2c(=O)n1-c1ccccc1 was read as LEDGF integ inh 17*, PLC-gamma1 inh -25, MBD2 DNA inh 1, PLCb3 inh -33, UHRF1 MBD2 ctr 3, IN multimer up -1, TRFRET interf 3 and IN-LEDGF confirm 5.
For O=C1[C@@H](C2CCCCC2)[C@@H]2c3ccccc3C=NN2[C@@H]2c3ccccc3C=NN12 the results were LEDGF integ inh -6, PLC-gamma1 inh -1, MBD2 DNA inh 5, PLCb3 inh -4 and UHRF1 MBD2 ctr 1.
CC(C)(C)OC(=O)N1CCC(C(=O)N[C@@H](Cc2ccccc2)C(=O)O)(c2ccccc2)CC1 was read as LEDGF integ inh 18*, PLC-gamma1 inh -3, MBD2 DNA inh -3, PLCb3 inh -1, UHRF1 MBD2 ctr -1, IN multimer up 2, TRFRET interf -8 and IN-LEDGF confirm 15*.
For Cc1cc(Nc2cccc([N+](=O)[O-])c2)c2ccccc2n1 the results were LEDGF integ inh -1, PLC-gamma1 inh 3, MBD2 DNA inh -2, PLCb3 inh 3 and UHRF1 MBD2 ctr 0.
Screening C=CCn1c(SCC(=O)C(C)(C)C)nnc1-c1ccc(Cl)cc1 returned LEDGF integ inh 5, PLC-gamma1 inh 1, MBD2 DNA inh 0, PLCb3 inh 0 and UHRF1 MBD2 ctr 1.

High-throughput results (PubChem)
